Assay results: PubChem BioAssay (EPA / NIEHS)
“And” between values parts separate entries of the source, which are not always exact repeats. Equal values may be shown once. More than one record can exist for a structure, and the calls need not agree. The source made the active and inactive calls. How the source made its calls: active means hit-call score of the fitted dose curve at least 0.9, where 1 is the maximum; inactive means score below 0.9.

Key:
[1] = read-out: Macrophage colony-stimulating factor (MCSF), CSF1 (gene 1435); test: BSK_hDFCGF_MCSF: BioMAP Diversity Plus: hDFCGF Assay for Macrophage colony-stimulating factor (MCSF) Biomarker Activity (AID 2283060); conditions: primary human foreskin fibroblasts; actives raise or lower the signal
Procedure, shortened: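 Human foreskin primary fibroblasts were treated with test chemical for 24 h, and M-CSF was then measured by ELISA. Data were fitted bidirectionally against DMSO as the negative control and activity baseline.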

[2] = read-out: TIMP metallopeptidase inhibitor 1 (TIMP1), TIMP1 (gene 7076); test: BSK_hDFCGF_TIMP1: BioMAP Diversity Plus: hDFCGF Assay for TIMP metallopeptidase inhibitor 1 (TIMP1) Biomarker Activity (AID 2283062); conditions: primary human foreskin fibroblasts; actives raise or lower the signal
Procedure, shortened: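 Primary human foreskin fibroblasts in the hDFCGF system were dosed with compound for 24 h, then TIMP-1 was measured by ELISA. Activity was fitted bidirectionally relative to DMSO control; parallel SRB staining assessed cytotoxicity.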

[3] = read-out: Monokine induced gamma interferon (MIG), CXCL9 (gene 4283); test: BSK_hDFCGF_MIG: BioMAP Diversity Plus: hDFCGF Assay for Monokine induced gamma interferon (MIG) Biomarker Activity (AID 2283063); conditions: primary human foreskin fibroblasts; actives raise or lower the signal
Procedure, shortened: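 ELISA read-out of MIG from primary human dermal fibroblasts 24 h post-dosing. Gain or loss of signal fitted bidirectionally, DMSO as baseline.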

[4] = read-out: Matrix Metallopeptidase 1 (MMP1), MMP1 (gene 4312); test: BSK_hDFCGF_MMP1: BioMAP Diversity Plus: hDFCGF Assay for Matrix Metallopeptidase 1 (MMP1) Biomarker Activity (AID 2283064); conditions: primary human foreskin fibroblasts; actives raise or lower the signal
Procedure, shortened: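 Primary human foreskin fibroblasts in the hDFCGF system were dosed with test chemical, and MMP1 was measured by ELISA 24 h later. Values come from bidirectional curve fitting against the DMSO baseline.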

[5] = read-out: Vascular cell adhesion molecule 1 (VCAM1), VCAM1 (gene 7412); test: BSK_hDFCGF_VCAM1: BioMAP Diversity Plus: hDFCGF Assay for Vascular cell adhesion molecule 1 (VCAM1) Biomarker Activity (AID 2283065); conditions: primary human foreskin fibroblasts; actives raise or lower the signal;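 on AC50: VCAM-1 protein level quantified by ELISA after 24 h chemical exposure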
Procedure, shortened: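 Primary human foreskin fibroblasts (hDFCGF system) were dosed with chemical and VCAM-1 was measured by ELISA 24 h later. Bidirectional curve fitting used DMSO as negative control and activity baseline.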

[6] = read-out: Plasminogen activator inhibitor-1 (PAI1), SERPINE1 (gene 5054); test: BSK_hDFCGF_PAI1: BioMAP Diversity Plus: hDFCGF Assay for Plasminogen activator inhibitor-1 (PAI1) Biomarker Activity (AID 2283066); conditions: primary human foreskin fibroblasts; actives raise or lower the signal
Procedure, shortened: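 Human foreskin fibroblast primary cells, 24 h chemical exposure; PAI-1 measured by ELISA. Bidirectional fitting relative to DMSO; parallel cultures stained with SRB for total protein to flag overt cytotoxicity.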

[7] = read-out: Intercellular Adhesion Molecule 1 (ICAM1), ICAM1 (gene 3383); test: BSK_KF3CT_ICAM1: BioMAP Diversity Plus: KF3CT Assay for Intercellular Adhesion Molecule 1 (ICAM1) Biomarker Activity (AID 2283067); conditions: primary human keratinocytes with fibroblasts; actives raise or lower the signal
Procedure, shortened: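 Human keratinocyte plus foreskin fibroblast primary co-culture was exposed to chemical for 24 h. ICAM-1 was then quantified by ELISA, and the data were fit bidirectionally against DMSO as the negative control and baseline.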

[8] = read-out: Interferon-gamma inducible Protein 10 (IP10), CXCL10 (gene 3627); test: BSK_KF3CT_IP10: BioMAP Diversity Plus: KF3CT Assay for Interferon-gamma inducible Protein 10 (IP10) Biomarker Activity (AID 2283068); conditions: primary human keratinocytes with fibroblasts; actives raise or lower the signal
Procedure, shortened: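 KF3CT co-culture (keratinocytes + foreskin fibroblasts), 24 h compound, IP-10 by ELISA; bidirectional fit vs DMSO baseline.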

[9] = BSK_KF3CT_SRB: Viability Assessment in the BioMAP Diversity Plus: KF3CT Assay (AID 2283069); conditions: primary human keratinocytes with fibroblasts
Procedure, shortened: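 Human primary keratinocyte plus foreskin fibroblast co-culture exposed to chemicals for 24 h. Total protein measured by 0.1% sulforhodamine B staining after 10% TCA fixation, read at 560 nm; bidirectional fitting versus DMSO baseline.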

[10] = read-out: C-C motif chemokine 2 (Homo sapiens) (UniProt P13500); test: BSK_KF3CT_MCP1: BioMAP Diversity Plus: KF3CT Assay for Monocyte Chemoattractant Protein 1 (MCP1/CCL2) Biomarker Activity (AID 2283073); conditions: primary human keratinocytes with fibroblasts; actives raise or lower the signal
Procedure, shortened: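 Human keratinocyte plus foreskin fibroblast primary co-culture exposed to chemical for 24 h. MCP-1 levels measured by ELISA. Bidirectional curve fitting relative to DMSO negative control as baseline.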

[11] = read-out: Matrix Metallopeptidase 9 (MMP9), MMP9 (gene 4318); test: BSK_KF3CT_MMP9: BioMAP Diversity Plus: KF3CT Assay for Matrix Metallopeptidase 9 (MMP9) Biomarker Activity (AID 2283074); conditions: primary human keratinocytes with fibroblasts; actives raise or lower the signal
Procedure, shortened: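 Keratinocyte plus foreskin fibroblast human primary skin co-culture was dosed with chemical and MMP-9 was quantified by ELISA 24 h later. Bidirectional curve fitting used DMSO as negative control and activity baseline.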

[12] = read-out: urokinase plasminogen activator (uPA), PLAU (gene 5328); test: BSK_KF3CT_uPA: BioMAP Diversity Plus: KF3CT Assay for urokinase plasminogen activator (uPA) Biomarker Activity (AID 2283075); conditions: primary human keratinocytes with fibroblasts; actives raise or lower the signal
Procedure, shortened: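 Human keratinocyte plus foreskin fibroblast primary co-culture exposed to chemical for 24 h. uPA levels were quantified by ELISA, and activity was fitted bidirectionally against a DMSO negative-control baseline.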

[13] = read-out: CD40, CD40 (gene 958); test: BSK_LPS_CD40: BioMAP Diversity Plus: LPS Assay for CD40 Biomarker Activity (AID 2283076); conditions: primary human HUVEC with PBMC; actives raise or lower the signal
Procedure, shortened: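 Primary human umbilical vein endothelial cells co-cultured with peripheral blood mononuclear cells, LPS-stimulated, were dosed with chemical and read 24 h later. CD40 levels were measured by ELISA and fitted bidirectionally against DMSO as negative control and baseline.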

[14] = read-out: E-selectin (Homo sapiens) (UniProt P16581); test: BSK_LPS_Eselectin: BioMAP Diversity Plus: LPS Assay for Eselectin Biomarker Activity (AID 2283077); conditions: primary human HUVEC with PBMC; actives raise or lower the signal
Procedure, shortened: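 Human umbilical vein endothelial cells co-cultured with peripheral blood mononuclear cells under LPS stimulation; E-selectin measured by ELISA 24 h after chemical dosing. Activity fitted bidirectionally against DMSO as negative control and baseline.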

[15] = read-out: Interleukin-8 (IL8), CXCL8 (gene 3576); test: BSK_LPS_IL8: BioMAP Diversity Plus: LPS Assay for Interleukin-8 (IL8) Biomarker Activity (AID 2283078); conditions: primary human HUVEC with PBMC; actives raise or lower the signal
Procedure, shortened: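 Human umbilical vein endothelial cells co-cultured with PBMC were stimulated with LPS; IL-8 levels were measured by ELISA 24 h after chemical dosing. Activity was fitted bidirectionally against DMSO as negative control and baseline.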

[16] = BSK_LPS_SRB: Viability Assessment in the BioMAP Diversity Plus: LPS Assay (AID 2283079); conditions: primary human HUVEC with PBMC;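 further: total protein by sulforhodamine B absorbance as a cytotoxicity measure; measured one day after compound addition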
Procedure, shortened: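 Human umbilical vein endothelial cells co-cultured with PBMC (LPS system) were dosed for 24 h. Total protein was stained with 0.1% sulforhodamine B after 10% TCA fixation, read at 560 nm, and fitted bidirectionally against DMSO baseline.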

[17] = BSK_hDFCGF_SRB: Viability Assessment in the BioMAP Diversity Plus: hDFCGF Assay (AID 2283061); conditions: primary human foreskin fibroblasts;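 further: cells exposed to compound for 24 h before the read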
Procedure, shortened: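 Human foreskin primary fibroblasts were treated with compound and assessed 24 h after dosing. Total protein was measured by sulforhodamine B staining (0.1% SRB after 10% TCA fixation, 560 nm read) as a cytotoxicity marker, with bidirectional fitting against DMSO baseline.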

[18] = read-out: Interleukin-1 alpha (IL1a), IL1A (gene 3552); test: BSK_KF3CT_IL1a: BioMAP Diversity Plus: KF3CT Assay for Interleukin-1 alpha (IL1a) Biomarker Activity (AID 2283070); conditions: primary human keratinocytes with fibroblasts; actives raise or lower the signal
Procedure, shortened: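 Human keratinocyte plus foreskin fibroblast primary co-culture, sampled 24 h after chemical dosing. IL-1a measured by ELISA; responses fitted bidirectionally against DMSO baseline (negative control), so gain or loss of signal both count.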

[19] = read-out: Transforming growth factor beta 1 (TGFb1), TGFB1 (gene 7040); test: BSK_KF3CT_TGFb1: BioMAP Diversity Plus: KF3CT Assay for Transforming growth factor beta 1 (TGFb1) Biomarker Activity (AID 2283072); conditions: primary human keratinocytes with fibroblasts; actives raise or lower the signal
Procedure, shortened: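 Human keratinocyte/foreskin fibroblast co-culture; TGF-b1 measured by ELISA 24 h after dosing, fitted bidirectionally versus DMSO. Cytotoxicity checked in parallel cultures by total protein (SRB staining, 560 nm).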

Measured: AC50

E-selectin (Homo sapiens), sequence (P16581 whole entry, looked up): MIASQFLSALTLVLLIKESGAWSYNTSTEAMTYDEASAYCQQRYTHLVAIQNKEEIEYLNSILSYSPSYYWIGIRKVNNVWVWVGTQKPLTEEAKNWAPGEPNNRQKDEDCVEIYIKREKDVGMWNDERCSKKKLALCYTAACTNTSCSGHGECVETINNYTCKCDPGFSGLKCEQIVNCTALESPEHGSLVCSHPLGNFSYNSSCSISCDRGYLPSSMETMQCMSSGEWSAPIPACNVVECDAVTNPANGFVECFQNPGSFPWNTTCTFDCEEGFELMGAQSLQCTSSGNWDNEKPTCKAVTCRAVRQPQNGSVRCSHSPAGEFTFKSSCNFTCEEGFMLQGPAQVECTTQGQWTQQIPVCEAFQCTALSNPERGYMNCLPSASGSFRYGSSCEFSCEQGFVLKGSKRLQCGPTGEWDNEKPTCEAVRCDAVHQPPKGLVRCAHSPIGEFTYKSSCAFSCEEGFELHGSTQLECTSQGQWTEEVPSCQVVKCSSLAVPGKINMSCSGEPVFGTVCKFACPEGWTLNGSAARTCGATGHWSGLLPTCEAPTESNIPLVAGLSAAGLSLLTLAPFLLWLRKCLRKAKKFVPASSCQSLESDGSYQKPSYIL

C[Si](Cl)(Cl)CCC(F)(F)C(F)(F)C(F)(F)C(F)(F)C(F)(F)C(F)(F)F
inactive: [1] | [2] | [4] | [6] | [7] | [8] | [9] | [10] | [11] | [12] | [13] | [14] | [15] | [16]
active: [1] 605 nM | [2] 739 nM | [3] 1.26 µM and 1.52 µM | [4] 1180 nM | [5] 1.4 µM and 876 nM

OC(O)C(F)(F)C(F)(F)F
inactive: [1] | [17] | [2] | [3] | [4] | [5] | [6] | [7] | [8] | [9] | [10] | [11] | [12] | [13] | [14] | [15] | [16]

O=C(Cl)C(F)(F)C(F)(F)C(F)(F)C(F)(F)C(F)(F)C(F)(F)C(F)(F)F
inactive: [1] | [2] | [3] | [4] | [5] | [6] | [7] | [8] | [9] | [18] | [10] | [11] | [12] | [13] | [14] | [15] | [16]
active: [2] 26400 nM | [15] 20.2 µM and 16.6 µM

Cc1cnccn1
inactive: [1] | [17] | [2] | [3] | [4] | [5] | [6] | [7] | [8] | [9] | [19] | [10] | [11] | [12] | [13] | [14] | [15] | [16]

OCC(O)CC(F)(F)C(F)(F)C(F)(F)C(F)(F)F (configuration not stated)
inactive: [1] | [2] | [3] | [4] | [5] | [6] | [7] | [8] | [9] | [18] | [10] | [11] | [12] | [13] | [14] | [15] | [16]

O=S(=O)(O)CCC(F)(F)C(F)(F)C(F)(F)C(F)(F)C(F)(F)C(F)(F)C(F)(F)C(F)(F)F
active: [4] 30000 nM
inactive: [1] | [2] | [3] | [4] | [5] | [6] | [7] | [8] | [9] | [10] | [11] | [12] | [13] | [14] | [15] | [16]
